Results on 40 molecules are retold here after PubChem BioAssay (NCATS).

Records with an inconclusive call do not appear. Entries that show only a call come without a potency. Calls of active or inactive are those of the source. Calls follow the shape of the dose curve; as a rule, active = well fitted inhibition curve with a large enough effect; inconclusive = small, poorly fitted or top-dose-only effect; inactive = no such curve, though single readings can be large or run the other way. Where a SMILES comes first, the peptide text is derived from it. [ ]: non-standard residue; d: D form. Hyp = O=C(O)[CH]1C[CH](O)CN1; Phe(ol) = N[CH](CO)Cc1ccccc1; Iva = CC[C](C)(N)C(=O)O; Aib = CC(C)(N)C(=O)O

This assay concerns Zika virus NS2B-NS3 protease (unlinked complex). The experiment in a line: Primary screen GU Rhodamine qHTS for Zika virus inhibitors: Unlinked NS2B-NS3 protease assay (AID 1347159). Also: nearly all actives have a fitted effect of over 60% in size. As to conditions: Recombinant ZIKV NS2B-NS3 protease, Rhodamine110 substrate fluorescence; series mostly up to 107 µM. In short, it runs like this:
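Compounds, tested up to 114 microM, were incubated for 15 minutes with 25 nM unlinked NS2B-NS3 protease at pH 8.0. Cleavage of 1.5 microM Rhodamine110 substrate was then followed by fluorescence for 15 minutes.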
(qHTS replaces the single test concentration by a dilution series.)
`CCN(CCNC(=O)Nc1ccccc1Br)c1cccc(C)c1`: the Potency result is “inactive”.

Take `C=C1CC2OC(=O)C(=C)C2C(O)/C=C(\C)CCC1O` (stereo not given): the Potency result is “inactive”.

As to `CCN1CCN(Cc2ccc(NC(=O)c3ccc(C)c(Oc4ncnc5[nH]c(C)cc45)c3)cc2C(F)(F)F)CC1`, the Potency result was “inactive”.

For `C=C1C(=O)O[C@@H]2C3C(=C(C)[C@@H](O)[C@@H](OC(=O)/C(=C/C)COC(C)=O)[C@@H]12)C(=O)[C@H]1O[C@@]31C` (stereo not given in full), the Potency result is “inactive”.

In the case of `COc1cc(NC(=O)c2cccc(-n3cc(NC(=O)Nc4cccc(C)c4)cn3)c2)cc(OC)c1OC`, the Potency result was “inactive”.

For the molecule `CN1CCN(C2CCN(C(=O)Nc3cc(Oc4ccc(NC(=O)C5(C(=O)Nc6ccc(F)cc6)CC5)c(F)c4)ccn3)CC2)CC1`, the Potency result was “inactive”.

As for `Cc1ccc(S(=O)(=O)NCc2ccc(C(=O)NCCN(Cc3ccccc3)C(C)C)cc2)cc1`, the Potency result is “inactive”.

With `O=C(NC1CCC1)c1ccc(C#Cc2cccc(F)c2)nc1`, the Potency entry is “inactive”.

On to `COc1ccccc1-c1ccc(-c2cn(C(=O)N3CCCCC3Cc3ccccc3)nn2)cc1` (stereo not given), for which the Potency result was “inactive”.

For the molecule `CC(C)(O)C1Cc2c(ccc(C(=O)CCc3ccccc3)c2O)O1` (stereo not given), the Potency entry was “inactive”.

Consider `c1cc(NCCc2c[nH]c3ccccc23)cc(Nc2ccncc2)c1`, for which the Potency entry is “inactive”.

For the molecule `Cn1ncc2cc(-c3cnc(N)c(Cl)c3N3CCC4(CCNC4=O)CC3)ccc21`, the Potency entry was “inactive”.

Turning to `C[C@@]12C(=O)N(c3ccc(C(=O)Nc4cccc5cccnc45)cc3)C(=O)[C@@H]1[C@@H]1C=C[C@H]2C1`, the Potency entry was “inactive”.

Regarding `Fc1ccc(N2CCCCC2)c(NC(=S)c2ccncc2)c1`, the Potency entry was “inactive”.

With `CC(C)CCNc1ncccc1C(=O)N1CCN(Cc2ccccc2)CC1`, the Potency result is “inactive”.

For `Nc1nccc(-c2c(-c3ccc(F)cc3)ncn2C2CCCCC2)n1`, the Potency entry was “inactive”.

Turning to `CC(C)NCCCn1c(Sc2cc3c(cc2I)OCO3)nc2c(N)ncnc21`, the Potency result was “inactive”.

For `CCOc1ccc(-n2c(C(C)N(Cc3cccnc3)C(=O)Cc3ccc(F)c(C(F)(F)F)c3)nc3ncccc3c2=O)cc1` (stereo not given), the Potency result is “inactive”.

`CCN(c1cc(-c2ccc(CN3CCOCC3)cc2)cc(C(=O)NCc2c(C)cc(C)[nH]c2=O)c1C)C1CCOCC1`: the Potency entry is “inactive”.

Regarding `CN1CC[C@@H](c2c(O)cc(O)c3c(=O)cc(-c4ccc(C(F)(F)F)cc4Cl)oc23)[C@@H]1CO`, the Potency entry was “inactive”.

For `CO[C@@H]1[C@H](O)CCC2(CO2)[C@H]1[C@@]1(C)O[C@@H]1CC=C(C)C` (stereo not given in full), the Potency result was “inactive”.

Consider `COc1ccccc1C(=O)Nc1cccc(NC(=O)c2cccc(C)c2)c1`, for which the Potency entry is “inactive”.

On to `CCOc1ccc(-n2c([C@@H](C)N(Cc3cccnc3)C(=O)Cc3ccc(OC(F)(F)F)cc3)nc3ncccc3c2=O)cc1`, for which the Potency result is “inactive”.

For `COCC(=O)NC/C=C/c1ccc2ncnc(Nc3ccc(Oc4ccc(C)nc4)c(C)c3)c2c1`, the Potency result was “inactive”.

As for `C=C1C(=O)OC2/C=C(\C)CC/C=C(\C)CC(OC(C)=O)C12` (stereo not given), the Potency result was “inactive”.

Regarding `CC(C)/C=C1\NC(=O)C(C(C)C)n2c1nc1ccccc1c2=O` (stereo not given), the Potency entry was “inactive”.

Take `O=[N+]([O-])c1cn2c(n1)OC[C@@H](OCc1ccc(-c3ccc(OC(F)(F)F)cc3)nc1)C2`: the Potency result is “inactive”.

Turning to `C=C1CO[C@@]2(O[C@H]3CC4C5CC=C6C[C@@H](O)C[C@@H](O[C@@H]7OC[C@H](O)[C@H](O[C@@H]8OC[C@@H](O)[C@H](O)[C@H]8O)[C@H]7O[C@@H]7O[C@@H](C)[C@H](OC(C)=O)[C@@H](OC(C)=O)[C@H]7OC(C)=O)[C@]6(C)C5CC[C@]4(C)[C@@H]3[C@@H]2C)[C@@H](O)[C@H]1OC1OC(C)C(O)C(O)C1O` (stereo not given in full), the activity change, negative = inhibition was -10.8% [at 19.1 µM] (inactive).

Take `CCC/C=C\C=C/CCc1cc(O)c([C@@H]2O[C@H](CO)[C@@H](O)[C@H](O)[C@H]2O)c(O)c1C(=O)OC`: the Potency entry was “inactive”.

For the molecule `CCCOc1ccc(CCc2nc3cc(-c4c(C)noc4C)ccc3n2CCN2CCOCC2)cc1`, the Potency result is “inactive”.

Take `Nc1cccc(CNC(=O)c2ccc(Oc3ccc(OCc4cccc(F)c4)cc3)nc2)c1`: the Potency entry is “inactive”.

For `CC(C)NC(=O)COc1cccc(-c2nc(Nc3ccc4[nH]ncc4c3)c3ccccc3n2)c1`, the Potency result is “inactive”.

Consider `CCC(C)(NC(=O)C(CCC(N)=O)NC(=O)C1CC(O)CN1C(=O)C(C)(C)NC(=O)C(C)(C)NC(=O)C(CC(C)C)NC(=O)CNC(=O)C(NC(=O)C(C)(C)NC(=O)C(C)(C)NC(=O)C(C)(C)NC(=O)C(Cc1ccccc1)NC(C)=O)C(C)C)C(=O)N1CC(O)CC1C(=O)NC(C)(C)C(=O)NC(CO)Cc1ccccc1` (stereo not given) (Ac-F[Aib][Aib][Aib]VGL[Aib][Aib][Hyp]Q[Iva][Hyp][Aib][Phe(ol)]; configuration not given here), for which the activity change, negative = inhibition was 8.8% [at 19.1 µM] (inactive).

For `O=C(Nc1cnc(Cl)nc1)c1ccc(F)c(F)c1`, the Potency entry was “inactive”.

For the molecule `COc1cc2c(cc1OCCCN1CCCC1)N=C(N)C21CCC1`, the Potency entry is “inactive”.

Take `CCCC(=O)C1(c2ccccc2)CCN(C(=O)[C@@H](Cc2ccc(OC)cc2)NC(=O)[C@@H](N)Cc2cncn2C)CC1`: the Potency entry is “inactive”.

Take `C=C(C)C(=O)O[C@H]1[C@H]2C(=C)C(=O)O[C@@H]2/C=C(\CO)CC/C=C(/C=O)[C@@H]1O`: the Potency entry was “inactive”.

For `CC(C)=CCC/C(C)=C/COCC1OC(n2ccc(=O)[nH]c2=O)C(O)C1O` (stereo not given), the Potency entry was “inactive”.

Turning to `CC(C)(C)NC(=O)[C@H]1CC[C@H]2[C@@H]3CC[C@H]4NC(=O)CC[C@]4(C)[C@H]3CC[C@]12C`, the Potency result is “inactive”.

On to `Cc1c(C(=O)Nc2ccc(N3CCC(N4CCOCC4)CC3)c(C#N)c2)cnn1-c1ccc(Cl)cc1`, for which the Potency result was “inactive”.
